Compounds without any hit were thinned out: in the full panel of roughly 83,000, 20% have a hit.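 The test compound was applied at a single concentration to cells in 96-well plates for 48 hours, and percent growth was recorded.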 Activity calls are given as the source filed them. The calls were made as follows: active = growth percent below 10; inactive = the rest.
How the values were obtained:
Assay in all cases: NCI-60 one-dose screen, 48 h (100 = growth as untreated, 0 = no growth, -100 = all killed)
[1] = test system: RPMI-8226 leukemia; details: 10 µM
[2] = test system: OVCAR-8 ovarian; details: 10 µM
[3] = test system: OVCAR-4 ovarian; details: 10 µM
[4] = test system: IGROV1 ovarian; details: 10 µM
[5] = test system: OVCAR-3 ovarian; details: 10 µM
[6] = test system: HS 578T breast; details: 10 µM
[7] = test system: BT-549 breast; details: 10 µM
[8] = test system: MDA-MB-435 melanoma; details: 10 µM
[9] = test system: SW-620 colon; details: 10 µM
[10] = test system: MCF7 breast; details: 10 µM unless noted
[11] = test system: HCT-116 colon; details: 10 µM
[12] = test system: HCC-2998 colon; details: 10 µM
[13] = test system: OVCAR-5 ovarian; details: 10 µM
[14] = test system: NCI/ADR-RES ovarian; details: 10 µM
[15] = test system: T-47D breast; details: 10 µM
[16] = test system: KM12 colon; details: 10 µM
[17] = test system: SK-OV-3 ovarian; details: 10 µM

Measured: growth

COC(=O)C(C)Oc1ccc(OC#N)cc1 (stereo unspecified)
inactive: [1] 103% | [2] 104% | [3] 95.8% | [4] 105% | [5] 105% | [6] 90.1% | [7] 120% | [8] 102% | [9] 95.6% | [10] 98% | [11] 108% | [12] 105%

Cc1cc(=O)cc(C)n1-c1ccccc1
inactive: [1] 97.6% | [2] 109% | [13] 98.3% | [3] 100% | [4] 114% | [5] 120% | [6] 113% | [14] 98.9% | [15] 91.7% | [8] 110% | [9] 107% | [10] 94.4% | [11] 98.4% | [12] 107% | [16] 104%

S=c1sc2ccccc2n1CN1CCCCC1
inactive: [2] 99.6% | [13] 85% | [17] 94.5% | [4] 105% | [5] 93.3% | [6] 100% | [14] 93.4% | [15] 100% | [7] 90.3% | [8] 104% | [9] 90% | [10] 115% | [11] 102% | [12] 116% | [16] 98.4%

CCOC(=O)c1cc(/C=C/c2ccc(Cl)cc2Cl)on1
inactive: [2] 24.1% | [13] 58.8% | [3] 76% | [4] 82.2% | [5] 24.4% | [6] 71.8% | [7] 26.3% | [8] 66.8% | [12] 82%
active: [1] 2.84% | [14] -34.9% | [9] -13.6% | [10] 0.711% | [11] -86.6% | [16] -29.7%

CC(C)(C)n1nc(C2CC2)c(Br)c1NC(=O)c1ccccc1F
inactive: [2] 101% | [13] 104% | [3] 87.1% | [17] 94.5% | [4] 99.3% | [5] 117% | [6] 94.9% | [14] 103% | [15] 108% | [7] 110% | [8] 102% | [9] 105% | [10] 95.7% | [11] 109% | [12] 106% | [16] 98.5%

CC1=CC(=O)c2ccccc2C1=O
inactive: [2] 107% | [13] 105% | [3] 112% | [17] 108% | [4] 112% | [6] 103% | [14] 107% | [15] 98.7% | [7] 116% | [8] 107% | [9] 106% | [10] 100% | [11] 104% | [12] 108% | [16] 104%

OC1CCCc2ccccc21 (stereo unspecified)
inactive: [13] 100% | [3] 99.2% | [17] 98.7% | [4] 97% | [5] 110% | [6] 96.8% | [15] 101% | [7] 98.1% | [8] 104% | [9] 107% | [10] 94.1% | [11] 111% | [12] 119% | [16] 109%

CC(=O)C1CCCCC1
inactive: [1] 96.4% | [2] 95% | [13] 107% | [17] 103% | [4] 106% | [5] 110% | [6] 104% | [14] 107% | [7] 99.9% | [8] 104% | [9] 100% | [10] 97.9% | [11] 102% | [12] 103% | [16] 100%

CCCCCCCCCCCCCC(=O)Oc1ccc[nH]c1=O
inactive: [2] 94.9% | [13] 97.1% | [3] 102% | [17] 88.8% | [4] 97.8% | [5] 103% | [6] 98.1% | [14] 99.8% | [7] 94.4% | [8] 113% | [9] 101% | [10] 95.8% | [11] 94.6% | [12] 109% | [16] 92.7%

CCN(CC)CCNc1ccc(CO)c2sc3ccccc3c(=O)c12
inactive: [1] 37% | [2] 31% | [13] 53.3% | [17] 43.6% | [5] 62.8% | [6] 64.8% | [14] 40.7% | [15] 48.3% | [7] 70% | [8] 38.1% | [9] 29.5% | [11] 23.7% | [12] 40.6% | [16] 42.5%

COc1cc2c(cc1OC)[C@H](C(=O)O)[C@@H](c1ccc(OC(C)C)c(OC)c1)N(C)C2=O
inactive: [1] 95.7% | [13] 98% | [3] 100% | [17] 104% | [4] 138% | [5] 104% | [6] 89.3% | [14] 111% | [15] 96% | [7] 91.6% | [8] 101% | [9] 109% | [10] 108% | [11] 101% | [12] 108%

Cc1cc(N)c(S(=O)(=O)O)c(N)c1
inactive: [1] 95.6% | [2] 109% | [3] 103% | [17] 100% | [5] 112% | [15] 89.7% | [7] 57.8% | [8] 101% | [9] 90.8% | [10] 105% | [11] 91.9% | [12] 86.3% | [16] 107%

CCOC(=O)/C(C#N)=C/c1cccc(C)c1
inactive: [2] 103% | [13] 96.1% | [3] 104% | [17] 101% | [5] 106% | [6] 107% | [14] 97.3% | [15] 86.5% | [7] 64.1% | [8] 107% | [9] 103% | [10] 91.3% | [11] 95.9% | [12] 102% | [16] 103%

O=C(Cc1nc2ccc([N+](=O)[O-])cc2nc1CC(=O)c1ccccc1)c1ccccc1
inactive: [1] 42.9% | [2] 50% | [13] 89.6% | [3] 34.3% | [4] 79.2% | [5] 60.1% | [6] 51.6% | [14] 29.8% | [7] 37.3% | [8] 63.3% | [9] 62.6% | [10] 30.1% | [11] 34.8% | [12] 89% | [16] 39.4%

Nc1ccc(NC(=O)c2cccc(N)c2)cc1
inactive: [1] 94.5% | [13] 101% | [3] 104% | [17] 103% | [5] 107% | [6] 97.1% | [14] 111% | [15] 95.9% | [7] 93.3% | [8] 104% | [9] 102% | [10] 105% | [11] 94.4% | [12] 107% | [16] 103%

O=C(NCc1ccco1)Nc1c(Cl)cc(Cl)cc1Cl
inactive: [2] 101% | [13] 97.7% | [3] 88.4% | [17] 103% | [4] 105% | [5] 112% | [6] 109% | [14] 101% | [15] 88.6% | [7] 96.1% | [8] 96.5% | [9] 102% | [10] 92.8% | [11] 95.5% | [12] 102% | [16] 104%

CCc1nn(Cc2ccccc2)c2nc(C)c(CCc3ccccc3)c(Cl)c12
inactive: [13] 95.1% | [3] 86.2% | [17] 97.1% | [5] 109% | [6] 92.2% | [14] 92% | [15] 59.2% | [7] 99.3% | [8] 92.4% | [9] 99.2% | [10] 82.7% | [11] 81.2% | [12] 101% | [16] 101%

OC1OC(COC(c2ccccc2)(c2ccccc2)c2ccccc2)C(O)C(O)C1O (stereo unspecified)
inactive: [1] 95.9% | [2] 93.7% | [3] 84.1% | [17] 99.9% | [4] 95.3% | [5] 104% | [6] 105% | [14] 104% | [15] 87.5% | [7] 99.6% | [8] 90.9% | [9] 105% | [10] 93.3% | [11] 90.7% | [12] 110% | [16] 107%

O=C(O)c1ccc(S(=O)(=O)O)cc1
inactive: [1] 98% | [3] 104% | [17] 112% | [5] 119% | [6] 87.6% | [14] 100% | [15] 106% | [7] 121% | [8] 114% | [9] 104% | [10] 96.2% | [11] 108% | [12] 105%

O=C(OCC(O)C1OC(c2ccccc2)OC(COC(=O)c2ccccc2)C1O)c1ccccc1 (stereo unspecified)
inactive: [2] 103% | [13] 105% | [3] 93.2% | [17] 108% | [4] 103% | [5] 118% | [6] 116% | [14] 107% | [15] 109% | [7] 110% | [8] 102% | [9] 109% | [10] 91.1% | [11] 109% | [12] 103%

CC1(C)S(=O)(=O)OCCOS1(=O)=O
inactive: [1] 104% | [2] 99.2% | [13] 110% | [3] 102% | [4] 108% | [5] 110% | [6] 106% | [7] 100% | [8] 103% | [9] 101% | [10] 97.1% | [11] 94.6% | [12] 113% | [16] 106%

CC(=O)Nc1cccc(Cl)c1C
inactive: [2] 96.5% | [13] 103% | [3] 109% | [17] 101% | [4] 102% | [5] 102% | [6] 92.9% | [14] 104% | [8] 94.8% | [9] 101% | [10] 105% | [11] 103% | [12] 107% | [16] 98.9%

Reference: PubChem BioAssay (NCI)
